From PubChem BioAssay
BoNT A protease: BoNT A light chain protease inhibition | multiplex microsphere protease substrate cleavage, flow cytometry | inhibition, % at 10 µM | actives 0.17% (n = 360,000) | AID 588499; also: plate controls were buffer without enzyme for full effect and enzyme alone for no effect
Autofluor counter: flagged as autofluorescent in microsphere protease counterscreen. actives 3.1% (n = 360,000). AID 624483. fluorescence intensity (concentration not given with the values). compound autofluorescence counterscreen, microsphere flow cytometry; stronger effect = higher value; in the data active = fluorescence intensity above about 16000; inconclusive = no clear call, values can overlap the other calls
BoNT-F LC inh: blocks Botulinum neurotoxin F light chain protease; Multiplex microsphere protease cleavage assay, flow cytometry; inhibition, % at 10 µM; actives 0.22% (n = 360,000); in the data active = inhibition above about 35%, passing the limit was not always enough; inconclusive = no clear call, values can overlap the other calls; also: plate controls were buffer without enzyme for full effect and enzyme alone for no effect
Anthrax LF inh2: anthrax lethal factor protease inhibition | P15917 | multiplex microsphere protease cleavage assay, LF | inhibition, % at 10 µM | actives 0.12% (n = 360,000) | AID 588501; also: plate controls were buffer without enzyme for full effect and enzyme alone for no effect
BoNT-A LC CP2: BoNT/A light chain protease inhibition; shares compounds with BoNT A protease; multiplex microsphere protease cleavage assay, flow cytometry; inhibition, % at 10 µM; actives 10% (n = 150); AID 602325; in the data active = inhibition above about 24%
Anthrax LF CP2: blocks anthrax lethal factor protease; shares compounds with BoNT A protease; multiplex microsphere protease cleavage assay; inhibition, % at 10 µM; actives 7% (n = 150); AID 602327; in the data active = inhibition above about 25%
BoNTF LC inh 2: blocks botulinum neurotoxin F light chain protease | actives 7% (n = 150) | shares compounds with BoNT A protease | multiplex microsphere protease cleavage assay, flow cytometry | inhibition, % at 10 µM; in the data active = inhibition above about 25%
Numbers without * were called inactive; ? = inconclusive; . = no result given. This is a sample that favours compounds with a hit; in the whole collection about 3.5% have one here. Rule as the data show it, unless noted: active = inhibition above about 30%; inconclusive = no clear call, values can overlap the other calls; inactive = below that.

SMILES | BoNT A protease | Autofluor counter | BoNT-F LC inh | Anthrax LF inh2 | BoNT-A LC CP2 | Anthrax LF CP2 | BoNTF LC inh 2
Cc1cc2cc(CNC(=O)C3CCCC3)ccc2n1C | 45* | 3369 | -32 | 1 | 4 | 4 | -2
Cc1cc2ccccc2n1CCNC(=O)C(C)C | 80* | 3584 | 13 | 60* | 29* | 34* | 15
Cc1c(C(=O)NCc2ccc3c(c2)cc(C)n3C)cccc1[N+](=O)[O-] | 78* | 1750 | -88 | -100 | 6 | 3 | -8
COc1ccccc1N1CCN(c2ccc3c(c2)S(=O)(=O)c2cccc(C(=O)NCc4ccc(F)cc4)c2C3=O)CC1 | 1 | 3973 | -5 | -4 | 1 | -2 | -5
O=C(c1ccc(CSc2ccc(Cl)cc2)o1)N1CCOCC1 | 0 | 6266 | -3 | 1 | . | . | .
COc1cccc(S(=O)(=O)N(C)C[C@H]2Oc3ncc(Br)cc3C(=O)N([C@@H](C)CO)C[C@@H]2C)c1 | 0 | 3315 | 2 | -4 | . | . | .
CCCCOC(=O)C(C#N)c1nc2ccccc2nc1N1CCOCC1 (stereo unspecified) | 3 | 2903 | -3 | 2 | . | . | .
COc1ccccc1Cc1c(-c2ccc(F)cc2)nc2cc(C)c(Br)c(C)n12 | 1 | 6390 | -20 | 9 | 25* | -4 | 21
CC(=O)Nc1cccc(/C(C)=N/NC(=O)c2ccc3c(c2)OCO3)c1 | 0 | 4785 | 2 | 3 | . | . | .
O=C(O)CN1CCN(CC(=O)O)CCN(CC(=O)O)CCN(CC(=O)O)CC1 | 9 | 5999 | 63* | 9 | 6 | 4 | 48*
Cc1cccc(NC(=O)NCc2ccc3c(c2)cc(C)n3C)c1 | 58* | 1708 | -149 | -131 | 21 | 3 | -37
CCC(C)[C@H]1CNC(=O)C(=O)N1CC1CCCCC1 (stereo partly specified) | -3 | 5899 | -12 | -3 | . | . | .
Cn1ccc2c(-c3ccc(F)nc3)cc3c(c21)C1CCC3C1 (stereo unspecified) | 50* | 3942 | 5 | 37* | 33* | 32* | 1
NS(=O)(=O)c1ccc(NC(=O)NC2CCCCC2)cc1 | 0 | 2005 | -5 | -3 | . | . | .
Cc1ccc(C(=O)OCC(=O)c2c[nH]c3ccccc23)cc1 | 0 | 2547 | -6 | 1 | 4 | 3 | 14
Cc1cc2cc(CNC(=O)c3ccc(S(=O)(=O)N4CCOCC4)cc3)ccc2n1C | 81* | 1461 | -92 | -76 | 6 | 4 | 8
CCCCCc1c(-c2ccccc2OC)ncn1CCc1ccccc1OC | -1 | 6192 | -8 | -6 | . | . | .
COc1cc(N(C)C)ccc1C=c1c2ccccc2n2c1cc(-c1ccccc1)[n+]2C | 56* | 1971 | -112 | -45 | 30* | 5 | -62
O=C(OCC(=O)c1c[nH]c2ccccc12)c1cc(Br)ccc1O | 1 | 3144 | -2 | -1 | 2 | -1 | 8
COc1ccc(C(=O)OCC(=O)c2c[nH]c3ccccc23)cc1OC | 37* | 5543 | -11 | 39* | 28* | 3 | -11
Cc1cc2cc(CNC(=O)c3ccc(S(=O)(=O)N4CCCCC4)cc3)ccc2[nH]1 | 44* | 3901 | -87 | -64 | 10 | 8 | 11
Cc1nc2ccc(S(=O)(=O)CCC(=O)NCc3ccc(Cl)cc3)cc2s1 | 0 | 5189 | 3 | -8 | . | . | .
Cc1cc2cc(CNC(=O)c3cccc([N+](=O)[O-])c3)ccc2[nH]1 | 79* | 2875 | -64 | -49 | 27* | -1 | 14
Cc1cc(C)c(S(=O)(=O)NCCn2c(C)cc3ccccc32)c(C)c1 | 42* | 2507 | -84 | -62 | 6 | 0 | -14
Cc1cc2nc(-c3cccc(Cl)c3)c(Cc3ccccc3)n2c(C)c1Br | 1 | 6508 | -6 | -1 | . | . | .
SMILES | BoNT A protease | Autofluor counter | BoNT-F LC inh | Anthrax LF inh2 | BoNT-A LC CP2 | Anthrax LF CP2 | BoNTF LC inh 2
CC(C)(C)c1cc(C(=O)Nc2ccccc2)ccn1 | 0 | 3895 | -9 | -2 | . | . | .
Cn1ccc2c(-c3cccc4ccccc34)cc3c(c21)C1CCC3C1 (stereo unspecified) | 0 | 4492 | 3 | -13 | 1 | -3 | -3
O=C(NCc1ccc(OC(F)(F)F)cc1)c1cccc2c1C(=O)c1ccc(N3CCC(Cc4ccccc4)CC3)cc1S2(=O)=O | 13 | 4518 | 11 | 21 | 7 | 6 | 15
O=C(COc1ccccc1)OCC(=O)c1c[nH]c2ccccc12 | 0 | 2839 | 0 | -5 | 1 | 1 | 3
Cc1nc2ccc(NC(=O)c3cccc(S(=O)(=O)N4CC(C)OC(C)C4)c3)cc2s1 (stereo unspecified) | 25 | 7927 | 20 | 30* | 5 | 6 | 6
Cc1ccc(NC(=O)CSc2nnc(N)s2)cc1S(=O)(=O)N1CCOCC1 | -1 | 4628 | -2 | -1 | . | . | .
Cn1ccc2c(-c3cncc4ccccc34)cc3c(c21)C1CCC3C1 (stereo unspecified) | 48* | 3532 | 0 | 30* | 10 | 10 | 4
CCCc1c(-c2ccc(F)cc2)ncn1Cc1ccccc1OC | -1 | 5713 | -7 | -6 | . | . | .
CCCCC(c1nc2ccccc2[nH]1)n1c(=O)c(-c2ccccc2)nc2cc(C)c(C)cc21 (stereo unspecified) | 30* | 3875 | 5 | 34* | 11 | 8 | 11
COc1ccc(NC(=O)c2cc(S(=O)(=O)N3CCCC3)ccc2C)cn1 | 12 | 2946 | 73* | 45* | 1 | -2 | -1
CN(C(=O)c1cc2c(=O)n3ccccc3nc2n1C)C1CCCCC1 | 2 | 5653 | 7 | -2 | . | . | .
C=CCn1c(SCC(=O)N(CCOC)c2c(N)n(CCCC)c(=O)[nH]c2=O)nnc1-c1ccc(Cl)cc1 | 3 | ? | -2 | -1 | . | . | .
Cc1cc(C)c(S(=O)(=O)NCc2ccc3c(c2)cc(C)n3C)c(C)c1 | 78* | 1929 | -79 | -36 | 5 | 1 | -8
c1cc2c(cc1Cn1cnnn1)OCO2 | 1 | 4921 | 3 | -1 | . | . | .
O=C(CCN1C(=O)CC1c1ccco1)N1CCOCC1 (stereo unspecified) | -1 | 5883 | -4 | -8 | . | . | .
COc1ccccc1Cc1c(-c2ccccc2)nc2cc(C)c(Br)c(C)n12 | 1 | 4357 | -3 | 7 | 3 | -2 | -3
Cc1cc2cc(CNS(=O)(=O)c3ccc4ccccc4c3)ccc2n1C | 47* | 2284 | -108 | -89 | 20 | 6 | -27
CCCCCCCCC(c1nc2cc(C)c(C)cc2[nH]1)n1c(=O)c(-c2ccccc2Br)nc2ccccc21 (stereo unspecified) | 28 | 4821 | 7 | 16 | 28* | 2 | 19
Cn1ccc2c(-c3cccnc3)cc3c(c21)C1CCC3C1 (stereo unspecified) | 1 | 5938 | 2 | 4 | 2 | 0 | 10
Cc1cc2cc(CNC(=O)Nc3cccc(Cl)c3)ccc2n1C | 48* | 1277 | -140 | -137 | 8 | 9 | 10
CCN(CC)C(=O)C1=C(C)N(CCCOC)C(=O)C(CC(=O)NC2CCCCC2)C1 (stereo unspecified) | 0 | 3166 | -2 | -2 | . | . | .
COc1ccc(-c2cc3c(c4c2ccn4C)C2CCC3C2)cc1OC (stereo unspecified) | 20 | 4059 | -30 | 6 | 14 | 3 | -22
